Laboratory results reported in ChEMBL document CHEMBL1201862, “PubChem BioAssay data set” (2004).
Among all 400,000 compounds or so, about 3,700 (0.93%) were called active. About 3% were inconclusive and are not listed. The rule behind the calls is not given here. This excerpt belongs to a sample that is enriched for actives.

Molecular target: T1, Vitamin D3 receptor (Homo sapiens) (UniProt P11473)
T1 sequence (whole entry): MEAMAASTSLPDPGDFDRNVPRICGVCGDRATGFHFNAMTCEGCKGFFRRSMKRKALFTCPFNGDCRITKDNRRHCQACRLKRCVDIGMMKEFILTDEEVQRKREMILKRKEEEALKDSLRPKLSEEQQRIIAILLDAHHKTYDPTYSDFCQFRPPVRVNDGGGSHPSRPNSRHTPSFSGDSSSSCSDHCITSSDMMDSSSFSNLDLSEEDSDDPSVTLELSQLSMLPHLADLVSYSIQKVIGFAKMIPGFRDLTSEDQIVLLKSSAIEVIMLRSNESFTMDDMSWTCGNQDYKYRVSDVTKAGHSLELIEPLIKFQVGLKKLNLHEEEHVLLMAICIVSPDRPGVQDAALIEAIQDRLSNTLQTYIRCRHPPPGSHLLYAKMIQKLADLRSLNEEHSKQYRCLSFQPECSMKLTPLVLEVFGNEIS
Assay: Inhibitors of the vitamin D receptor (VDR): qHTS. [Related pubchem assays (depositor defined):AID504855]
Assay type: functional

Potency, active:
O=C(/C=C/c1ccc(Cl)cc1)c1cccs1 3.16 µM, COc1ccccc1/C=C/C(=O)c1cccs1 25.1 µM, CCCc1nnc(NC(=O)C2C(=O)c3cccc4c3N(CC4)C2=O)s1 (stereo not drawn) 79.4 µM
